Experimental data: the supplement of paper PMC10849652
Targets with a hit are over-represented here; the source holds about 7,900 in all. About 0.6% of all pairs of compound and target were hits. A number with no mark means an inactive call.

Experiments:
Test in all cases: log2 fold change, soluble protein after heating vs DMSO (PISA); higher = thermal stabilisation; K562 cells, 10 uM, 30 min; active = over 0.2 and 3.5 SD of the protein, either way, in both replicates (recomputed)
[1] = compound: C#Cc1cccc(Nc2ncnc3cc(OCCOC)c(OCCOC)cc23)c1 [erlotinib]
Summary of the method: (§1)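 Aliquots of K562 cells (2×10^6 cells/mL) treated with 10 μM compound for 30 min were heated for 3 min over 48°C-58°C. After pooling and extraction in PBS with 0.5% NP-40 at 4°C, soluble protein from a 21,000xg, 90 min spin was quantified by TMTpro 16plex LC-MS/MS with channel sums equalised. Thermal stability is expressed against control samples, from duplicates, as a log2 fold change.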

[2] = compound: C/C(=N\NC(=O)C1=CC(=CC=C1)S(=O)(=O)N2CCOCC2)/C3=C(C=CC(=C3)Cl)O
Summary of the method: as §1

[3] = compound: C1=CC(=C(C=C1Cl)C2=NC3=NC=CN=C3C(=N2)NC4=CC=NC=C4)F
Summary of the method: as §1

[4] = compound: C1=CC(=CC=C1C2=NC3=C(N2)C=C(C=C3)C(=O)N)OC4=CC=C(C=C4)Cl
Summary of the method: as §1

[5] = compound: C1=CC2=C(C=CC(=C2)/C=C\3/C(=O)NC(=NCC4=CC=CS4)S3)N=C1
Summary of the method: as §1

[6] = compound: C1=CC2=NC=CN=C2C=C1/C=C/3\C(=O)NC(=O)S3
Summary of the method: as §1

[7] = compound: C1=CC=C(C=C1)C2=NC(=C(N2)C3=CC=NC=C3)C4=CC(=C(C=C4)Cl)O
Summary of the method: as §1

[8] = compound: C1=CC=C2C(=C1)C3=NNC4=CC=CC(=C43)C2=O
Summary of the method: as §1

[9] = compound: C1CCN(C1)C(=O)NC2=CC=CC(=C2)NC3=NC=C(C(=N3)NCCC4=CN=CN4)Br
Summary of the method: as §1

[10] = compound: C1CN(CCC1(CC2=CC=C(C=C2)Cl)N)C3=NC=NC4=C3C=CN4
Summary of the method: as §1

Sequence of UniProt P00367 (P00367 whole entry, looked up): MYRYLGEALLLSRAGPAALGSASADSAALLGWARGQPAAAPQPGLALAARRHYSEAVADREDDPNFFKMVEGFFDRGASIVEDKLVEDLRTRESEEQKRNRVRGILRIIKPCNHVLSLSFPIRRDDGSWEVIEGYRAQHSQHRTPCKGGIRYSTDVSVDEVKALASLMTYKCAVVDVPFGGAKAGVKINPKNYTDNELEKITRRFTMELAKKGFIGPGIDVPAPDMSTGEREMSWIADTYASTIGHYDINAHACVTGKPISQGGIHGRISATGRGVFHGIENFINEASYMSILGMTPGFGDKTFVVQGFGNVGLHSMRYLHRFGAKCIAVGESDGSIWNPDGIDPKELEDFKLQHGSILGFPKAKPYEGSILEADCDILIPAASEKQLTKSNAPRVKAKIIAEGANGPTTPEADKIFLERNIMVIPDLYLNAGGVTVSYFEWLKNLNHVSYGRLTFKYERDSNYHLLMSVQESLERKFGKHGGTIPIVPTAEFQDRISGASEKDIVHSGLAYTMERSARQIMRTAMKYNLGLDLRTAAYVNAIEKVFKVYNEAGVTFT
Sequence of UniProt Q92522 (Q92522 whole entry, looked up): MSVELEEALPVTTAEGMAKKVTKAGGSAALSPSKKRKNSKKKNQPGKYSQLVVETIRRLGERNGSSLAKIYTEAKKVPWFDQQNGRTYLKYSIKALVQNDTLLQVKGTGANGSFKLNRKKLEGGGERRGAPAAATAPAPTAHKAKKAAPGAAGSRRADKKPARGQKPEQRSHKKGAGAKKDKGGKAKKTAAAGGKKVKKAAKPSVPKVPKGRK
Sequence of UniProt P07910 (P07910 whole entry, looked up): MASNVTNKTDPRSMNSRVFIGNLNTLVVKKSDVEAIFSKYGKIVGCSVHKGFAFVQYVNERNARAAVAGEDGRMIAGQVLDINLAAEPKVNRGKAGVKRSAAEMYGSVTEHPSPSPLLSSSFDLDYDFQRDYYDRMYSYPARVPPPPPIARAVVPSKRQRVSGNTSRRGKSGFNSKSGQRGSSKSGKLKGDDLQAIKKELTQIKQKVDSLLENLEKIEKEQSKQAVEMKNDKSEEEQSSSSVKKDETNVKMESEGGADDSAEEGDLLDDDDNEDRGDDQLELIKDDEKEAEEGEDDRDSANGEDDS
Sequence of UniProt P62879 (P62879 whole entry, looked up): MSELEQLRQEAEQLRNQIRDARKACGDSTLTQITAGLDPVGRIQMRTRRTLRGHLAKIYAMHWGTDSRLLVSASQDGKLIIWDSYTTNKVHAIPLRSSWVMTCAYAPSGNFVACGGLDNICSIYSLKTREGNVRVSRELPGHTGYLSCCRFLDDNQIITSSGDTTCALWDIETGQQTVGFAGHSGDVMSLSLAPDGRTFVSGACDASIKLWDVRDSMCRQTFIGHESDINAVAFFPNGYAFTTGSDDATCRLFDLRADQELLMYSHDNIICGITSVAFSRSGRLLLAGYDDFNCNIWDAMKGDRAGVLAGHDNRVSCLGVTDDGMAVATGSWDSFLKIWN
Sequence of UniProt Q13907 (Q13907 whole entry, looked up): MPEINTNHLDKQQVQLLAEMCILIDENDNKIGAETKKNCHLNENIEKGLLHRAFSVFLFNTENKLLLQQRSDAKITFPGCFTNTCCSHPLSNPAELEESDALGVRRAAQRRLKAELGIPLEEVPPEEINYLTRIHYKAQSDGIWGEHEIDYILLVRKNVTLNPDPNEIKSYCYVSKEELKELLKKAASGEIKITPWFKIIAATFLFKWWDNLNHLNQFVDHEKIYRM
Sequence of UniProt Q9Y6M1 (Q9Y6M1 whole entry, looked up): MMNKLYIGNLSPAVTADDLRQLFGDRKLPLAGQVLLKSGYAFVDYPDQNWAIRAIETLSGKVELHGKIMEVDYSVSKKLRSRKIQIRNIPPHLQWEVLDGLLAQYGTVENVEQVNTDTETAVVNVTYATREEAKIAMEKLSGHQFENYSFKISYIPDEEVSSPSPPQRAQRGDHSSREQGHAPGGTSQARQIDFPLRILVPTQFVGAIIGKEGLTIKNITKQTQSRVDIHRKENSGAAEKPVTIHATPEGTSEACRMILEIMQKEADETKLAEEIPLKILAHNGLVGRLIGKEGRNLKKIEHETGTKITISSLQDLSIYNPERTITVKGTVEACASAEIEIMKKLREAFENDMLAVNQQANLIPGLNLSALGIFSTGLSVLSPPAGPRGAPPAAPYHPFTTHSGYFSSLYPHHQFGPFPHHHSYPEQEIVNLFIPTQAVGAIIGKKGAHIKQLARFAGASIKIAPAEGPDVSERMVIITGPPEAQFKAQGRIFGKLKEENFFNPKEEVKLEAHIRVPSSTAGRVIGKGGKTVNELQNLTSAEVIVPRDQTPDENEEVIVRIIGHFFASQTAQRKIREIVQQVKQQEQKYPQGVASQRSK
Sequence of UniProt Q8NCW6 (Q8NCW6 whole entry, looked up): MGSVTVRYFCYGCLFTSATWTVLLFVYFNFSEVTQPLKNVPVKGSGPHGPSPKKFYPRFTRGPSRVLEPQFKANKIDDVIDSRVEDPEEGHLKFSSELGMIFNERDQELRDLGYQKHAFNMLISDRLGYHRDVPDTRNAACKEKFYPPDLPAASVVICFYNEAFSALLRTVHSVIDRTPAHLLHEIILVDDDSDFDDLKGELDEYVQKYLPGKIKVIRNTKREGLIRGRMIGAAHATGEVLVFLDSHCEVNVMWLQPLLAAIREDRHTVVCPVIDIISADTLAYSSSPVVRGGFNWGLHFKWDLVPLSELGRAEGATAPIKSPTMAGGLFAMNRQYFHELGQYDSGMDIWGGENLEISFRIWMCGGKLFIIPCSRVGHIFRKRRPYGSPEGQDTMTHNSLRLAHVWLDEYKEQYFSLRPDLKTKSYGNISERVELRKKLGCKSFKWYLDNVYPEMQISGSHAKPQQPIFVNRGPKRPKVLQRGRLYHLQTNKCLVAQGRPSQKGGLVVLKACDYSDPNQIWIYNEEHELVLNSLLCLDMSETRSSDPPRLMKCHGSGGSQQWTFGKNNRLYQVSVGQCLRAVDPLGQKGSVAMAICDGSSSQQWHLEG
Sequence of UniProt O76003 (O76003 whole entry, looked up): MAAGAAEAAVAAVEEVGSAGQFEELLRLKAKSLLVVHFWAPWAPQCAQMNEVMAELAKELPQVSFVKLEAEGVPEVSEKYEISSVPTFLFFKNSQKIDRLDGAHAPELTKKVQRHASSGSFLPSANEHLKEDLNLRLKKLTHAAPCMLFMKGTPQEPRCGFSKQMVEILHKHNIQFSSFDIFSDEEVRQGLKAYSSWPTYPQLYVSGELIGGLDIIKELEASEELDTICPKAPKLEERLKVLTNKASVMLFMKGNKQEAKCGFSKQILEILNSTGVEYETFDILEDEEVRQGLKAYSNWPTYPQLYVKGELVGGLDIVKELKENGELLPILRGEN
Sequence of UniProt P21695 (P21695 whole entry, looked up): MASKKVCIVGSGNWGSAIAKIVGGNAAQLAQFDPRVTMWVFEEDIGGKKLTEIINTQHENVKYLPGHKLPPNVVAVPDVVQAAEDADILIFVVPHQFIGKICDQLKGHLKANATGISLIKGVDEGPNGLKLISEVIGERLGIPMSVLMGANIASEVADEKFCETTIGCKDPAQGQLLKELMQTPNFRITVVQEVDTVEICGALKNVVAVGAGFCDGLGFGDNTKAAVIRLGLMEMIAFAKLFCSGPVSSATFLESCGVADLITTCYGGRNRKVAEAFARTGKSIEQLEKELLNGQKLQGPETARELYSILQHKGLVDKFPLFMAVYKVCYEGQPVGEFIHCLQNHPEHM
Sequence of UniProt Q8N9F7 (Q8N9F7 whole entry, looked up): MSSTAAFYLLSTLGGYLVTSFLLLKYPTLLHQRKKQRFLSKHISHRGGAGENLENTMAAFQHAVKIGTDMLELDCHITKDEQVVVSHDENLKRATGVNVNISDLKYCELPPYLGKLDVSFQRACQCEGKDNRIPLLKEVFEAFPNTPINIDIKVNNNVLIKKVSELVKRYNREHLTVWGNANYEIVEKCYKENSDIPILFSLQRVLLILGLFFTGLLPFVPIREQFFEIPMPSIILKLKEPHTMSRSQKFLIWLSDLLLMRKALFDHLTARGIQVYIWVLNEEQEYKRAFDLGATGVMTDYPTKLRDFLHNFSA
Sequence of UniProt Q9H0R4 (Q9H0R4 whole entry, looked up): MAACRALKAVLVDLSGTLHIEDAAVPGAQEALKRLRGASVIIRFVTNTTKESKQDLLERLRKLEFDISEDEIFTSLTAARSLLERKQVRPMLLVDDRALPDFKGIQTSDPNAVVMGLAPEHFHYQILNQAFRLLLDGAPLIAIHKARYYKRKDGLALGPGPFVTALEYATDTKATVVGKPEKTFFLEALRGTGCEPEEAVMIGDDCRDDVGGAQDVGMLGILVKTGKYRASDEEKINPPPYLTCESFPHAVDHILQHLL
Sequence of UniProt P14324 (P14324 whole entry, looked up): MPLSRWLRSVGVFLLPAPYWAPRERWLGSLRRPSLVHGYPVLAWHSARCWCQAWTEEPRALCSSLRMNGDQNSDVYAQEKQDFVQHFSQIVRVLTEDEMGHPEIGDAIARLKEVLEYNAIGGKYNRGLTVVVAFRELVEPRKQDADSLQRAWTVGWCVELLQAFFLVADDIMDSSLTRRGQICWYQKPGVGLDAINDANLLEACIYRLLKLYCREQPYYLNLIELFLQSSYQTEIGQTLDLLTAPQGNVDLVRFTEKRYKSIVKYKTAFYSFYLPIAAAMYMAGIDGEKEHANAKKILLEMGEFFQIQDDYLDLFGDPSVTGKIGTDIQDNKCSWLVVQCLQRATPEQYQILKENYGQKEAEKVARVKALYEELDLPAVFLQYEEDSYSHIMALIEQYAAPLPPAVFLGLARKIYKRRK
Sequence of UniProt Q96HJ9 (Q96HJ9 whole entry, looked up): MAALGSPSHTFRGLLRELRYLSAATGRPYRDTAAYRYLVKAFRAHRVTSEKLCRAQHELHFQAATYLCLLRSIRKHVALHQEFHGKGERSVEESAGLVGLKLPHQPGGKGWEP

Target | log2 fold change [1] | log2 fold change [2] | log2 fold change [3] | log2 fold change [4] | log2 fold change [5] | log2 fold change [6] | log2 fold change [7] | log2 fold change [8] | log2 fold change [9] | log2 fold change [10]
FNTB (UniProt P49356) | 0.488 (active) | 0.028 | 0.203 | 0.028 | 0.208 | -0.024 | 0.091 | 0.107 | 0.326 | 0.065
H1FX (UniProt Q92522) | -0.285 | -0.189 | -0.379 | 0.016 | -0.12 | -0.012 | 0.033 | 0 | 0.076 | -0.101
GMEB1 (UniProt Q9Y692) | 0.106 | 0.071 | 0.012 | -0.005 | -0.006 | 0.009 | -0.027 | -0.089 | 0.004 | 0.036
GLRX3 (UniProt O76003) | -0.031 | 0.024 | 0.052 | -0.037 | 0.011 | 0.006 | 0.031 | -0.001 | 0.003 | -0.015
GNAI3 (UniProt P08754) | -0.078 | -0.038 | -0.01 | 0.205 | 0.021 | 0 | 0.036 | -0.026 | -0.047 | 0.026
GLYR1 (UniProt Q49A26) | -0.053 | -0.211 | -0.289 | 0.05 | -0.352 | 0.1 | -0.021 | -0.034 | 0.119 | -0.03
GALNT11 (UniProt Q8NCW6) | 0.088 | -0.019 | 0.033 | -0.009 | 0.122 | 0.118 | -0.034 | 0.043 | -0.025 | 0.014
HDHD2 (UniProt Q9H0R4) | 0.029 | 0 | 0.133 | 0.009 | 0.013 | 0.046 | -0.015 | -0.018 | -0.009 | 0.037
GLA (UniProt P06280) | 0.016 | 0.019 | -0.018 | -0.021 | -0.018 | -0.017 | -0.034 | -0.032 | 0.026 | 0.045
GDPD1 (UniProt Q8N9F7) | 0.077 | 0.024 | -0.061 | -0.018 | -0.015 | 0.01 | 0.048 | -0.018 | -0.037 | 0.024
GALNT4 (UniProt Q8N4A0) | 0.077 | 0.062 | 0.075 | 0.026 | 0.086 | 0.044 | -0.012 | 0.008 | 0.006 | 0.005
GOPC (UniProt Q9HD26) | 0.016 | 0.051 | -0.284 | -0.178 | -0.027 | -0.147 | -0.008 | 0.265 | -0.036 | 0.06
GNB2 (UniProt P62879) | 0.003 | 0.079 | -0.04 | 0.051 | -0.016 | 0.007 | -0.003 | 0.008 | -0.057 | -0.002
HHEX (UniProt Q03014) | -0.043 | -0.206 | 0.069 | 0.044 | 0.008 | -0.022 | -0.044 | 0.037 | -0.004 | 0.022
IGF2BP2 (UniProt Q9Y6M1) | -0.013 | -0.083 | -0.255 | -0.015 | 0.158 | 0.014 | 0.007 | 0.075 | 0.057 | 0.075
GPD1 (UniProt P21695) | 0.55 | -0.084 | -0.075 | -0.305 | 0.129 | -0.149 | -0.003 | -0.047 | -0.043 | 0.032
GLUD1 (UniProt P00367) | 0.068 | -0.009 | 0.051 | 0.026 | 0.039 | -0.018 | -0.033 | 0 | 0.05 | -0.027
FDPS (UniProt P14324) | 0.18 | 0.174 | -0.022 | 0.067 | 0.3 | -0.026 | 0.06 | 0.186 | 0.006 | -0.309
FMC1 (UniProt Q96HJ9) | 0 | 0.072 | 0.083 | 0.004 | 0.108 | -0.063 | 0.319 (active) | 0.001 | -0.026 | -0.042
IDI1 isoform 2 (UniProt Q13907) | 0.004 | -0.313 (active) | 0.03 | -0.012 | -0.033 | -0.004 | -0.038 | 0.034 | -0.02 | 0.002
HNRNPC isoform 2 (UniProt P07910) | 0.093 | -0.349 | -0.682 | 0.204 | 0.025 | 0.188 | -0.172 | -0.164 | 0.087 | -0.385
GID4 (UniProt Q8IVV7) | -0.033 | 0.017 | 0.005 | 0.028 | -0.046 | 0.003 | -0.072 | -0.018 | 0.042 | -0.005
IFI30 (UniProt P13284) | 0.061 | 0.018 | -0.084 | 0.012 | -0.089 | 0.026 | 0.067 | 0.009 | -0.004 | 0.026
HADHB (UniProt P55084) | -0.057 | 0.112 | 0.035 | -0.184 | 0.063 | 0.024 | 0.04 | 0.259 | -0.206 | 0.158
